For the experiment, the target named is furin, P09958. The experiment can be described thus: furin cleavage Z-score vs untreated control; higher = more cleavage, active = 3.5 or more, inactive = 1 or less, 8 variable residues between constant flanks. The method, boiled down: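 Abundance of DNA freed from bead-bound 8-mer peptide–cDNA fusions by purified furin was measured as sequencing read counts after PCR adapter tagging. Cutting ran 7.5, 15 or 30 min in 0.01 ml of 50 mM HEPES pH 7.5 with CaCl2 and NaCl at 1:10 enzyme:substrate. The cleavage Z-score expresses these log counts against furin-free reactions after lowess adjustment and median absolute deviation scaling.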

The other results are listed elsewhere or left out. How many sequences the whole screen found active is unknown.

Sequence of furin, P09958 (P09958 whole entry, the tested form may be a part): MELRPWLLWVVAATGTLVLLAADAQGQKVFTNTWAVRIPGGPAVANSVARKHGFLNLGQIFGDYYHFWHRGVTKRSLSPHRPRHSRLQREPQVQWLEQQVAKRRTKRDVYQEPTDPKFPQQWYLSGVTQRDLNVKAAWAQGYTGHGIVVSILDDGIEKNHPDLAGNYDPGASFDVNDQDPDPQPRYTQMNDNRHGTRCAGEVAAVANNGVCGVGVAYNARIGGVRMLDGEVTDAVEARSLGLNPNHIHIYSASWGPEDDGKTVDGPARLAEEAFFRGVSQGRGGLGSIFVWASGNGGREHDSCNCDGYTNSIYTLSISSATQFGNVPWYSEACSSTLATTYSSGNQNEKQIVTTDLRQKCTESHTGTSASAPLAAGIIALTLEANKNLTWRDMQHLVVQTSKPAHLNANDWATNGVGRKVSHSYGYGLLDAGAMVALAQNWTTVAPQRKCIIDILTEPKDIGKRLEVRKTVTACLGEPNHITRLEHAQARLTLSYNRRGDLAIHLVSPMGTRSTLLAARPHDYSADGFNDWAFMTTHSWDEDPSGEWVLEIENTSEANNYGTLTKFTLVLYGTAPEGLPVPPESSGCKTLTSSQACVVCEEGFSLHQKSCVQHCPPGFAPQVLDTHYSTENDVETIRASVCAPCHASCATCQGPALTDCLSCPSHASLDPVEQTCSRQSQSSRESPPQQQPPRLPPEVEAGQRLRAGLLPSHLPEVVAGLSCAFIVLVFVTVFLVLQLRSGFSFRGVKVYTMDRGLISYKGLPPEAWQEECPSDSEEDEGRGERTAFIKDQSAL

With CATGMTTDNLAGNASASA [HC1212], the “furin cleavage Z-score” value (7.5 min) was -0.509 (inactive), the “furin cleavage Z-score” value (15 min) turned out to be 1.51 and the “furin cleavage Z-score” value (30 min) is -0.989 (inactive).

Take CAHLNSTALNAGNASASA [HC371]: the “furin cleavage Z-score” value (7.5 min) turned out to be 1.65, the “furin cleavage Z-score” value (15 min) is 0.509 (inactive) and the “furin cleavage Z-score” value (30 min) is 0.52 (inactive).

Regarding CAVEPVVFSQAGNASASA [HC646], the “furin cleavage Z-score” value is -0.426 (inactive) (7.5 min), 0.0995 (inactive) (15 min) and -0.8 (inactive) (30 min).

As to CASMPCSAHLAGNASASA [HC2486], the “furin cleavage Z-score” value runs as follows: (7.5 min) -0.177 (inactive); (15 min) 1.03; (30 min) -0.00604 (inactive).

Take CAQEECSQHLAGNASASA [HC1682]: the “furin cleavage Z-score” value is -0.746 (inactive) (7.5 min), 0.819 (inactive) (15 min) and 1.15 (30 min).

CARKIRTVGNAGNASASA [FS-1726]: the “furin cleavage Z-score” value is, setting by setting: (7.5 min) 5.44 (active); (15 min) 7.79 (active); (30 min) 7.77 (active).

Regarding CARQARRVGGAGNASASA [FS-1766], the “furin cleavage Z-score” value by setting is: (7.5 min) -0.614 (inactive); (15 min) -0.316 (inactive); (30 min) -0.000733 (inactive).

Consider CACVIGGAGNAGNASASA [HC445], for which the “furin cleavage Z-score” value was -1.36 (inactive) (7.5 min), -2.02 (inactive) (15 min) and -1.24 (inactive) (30 min).

Consider CARQVRCVGNAGNASASA [FS-3045], for which the “furin cleavage Z-score” value is, setting by setting: (7.5 min) 3.15; (15 min) 3.4; (30 min) 5.33 (active).

Regarding CARKIRVNGTAGNASASA [FS-2422], the “furin cleavage Z-score” value by setting is: (7.5 min) -0.334 (inactive); (15 min) 0.321 (inactive); (30 min) -1.68 (inactive).

Consider CARQVRGVTQAGNASASA [FS-2447], for which the “furin cleavage Z-score” value was -1.36 (inactive) (7.5 min), 0.0563 (inactive) (15 min) and 0.556 (inactive) (30 min).

Regarding CASGFVSLLAAGNASASA [HC359], the “furin cleavage Z-score” value (7.5 min) was 0.181 (inactive), the “furin cleavage Z-score” value (15 min) was 0.268 (inactive) and the “furin cleavage Z-score” value (30 min) was 0.641 (inactive).

As for CAVFTDNSSPAGNASASA [HC765], the “furin cleavage Z-score” value (7.5 min) was -0.215 (inactive), the “furin cleavage Z-score” value (15 min) is -0.103 (inactive) and the “furin cleavage Z-score” value (30 min) is 0.299 (inactive).

For CAEPLDLPPIAGNASASA [HC1598], the “furin cleavage Z-score” value is 0.806 (inactive) (7.5 min), 1.44 (15 min) and 0.441 (inactive) (30 min).

For CAVPSTEDLVAGNASASA [HC1097], the “furin cleavage Z-score” value (7.5 min) was -2.52 (inactive), the “furin cleavage Z-score” value (15 min) is -0.505 (inactive) and the “furin cleavage Z-score” value (30 min) is 0.561 (inactive).

For the sequence CARVRRRSVQAGNASASA [FS-3175], the “furin cleavage Z-score” value was 0.273 (inactive) (7.5 min), 0.235 (inactive) (15 min) and 0.754 (inactive) (30 min).

Regarding CARVMRWNSKAGNASASA [FS-3120], the “furin cleavage Z-score” value was -0.31 (inactive) (7.5 min), 0.804 (inactive) (15 min) and 2.88 (30 min).

Turning to CARVRRLVRHAGNASASA [FS-3240], the “furin cleavage Z-score” value (7.5 min) is 12.5 (active), the “furin cleavage Z-score” value (15 min) was 11.6 (active) and the “furin cleavage Z-score” value (30 min) was 9.85 (active).

In the case of CARVRRAVRIAGNASASA [FS-2107], the “furin cleavage Z-score” value by setting is: (7.5 min) 2.88; (15 min) 2.85; (30 min) 5.12 (active).

For CAAVRRLVGNAGNASASA [FS-1667], the “furin cleavage Z-score” value was -1.38 (inactive) (7.5 min), -1.34 (inactive) (15 min) and -1.08 (inactive) (30 min).

Take CARVRRAWVIAGNASASA [FS-3124]: the “furin cleavage Z-score” value reads like this: (7.5 min) 1.98; (15 min) 4.98 (active); (30 min) 7.77 (active).

For CARVRRANTFAGNASASA [FS-2622], the “furin cleavage Z-score” value is, setting by setting: (7.5 min) 3.44; (15 min) 5.83 (active); (30 min) 5.99 (active).

CAASRQAEVIAGNASASA [HC1030]: the “furin cleavage Z-score” value runs as follows: (7.5 min) -0.216 (inactive); (15 min) -0.538 (inactive); (30 min) -1.56 (inactive).

On to CAYQATVCARAGNASASA [HC955], for which the “furin cleavage Z-score” value is, setting by setting: (7.5 min) 1.06; (15 min) 0.432 (inactive); (30 min) -1.24 (inactive).

In the case of CAYFVRVQGLAGNASASA [HC616], the “furin cleavage Z-score” value is, setting by setting: (7.5 min) 0.749 (inactive); (15 min) 0.0281 (inactive); (30 min) 0.654 (inactive).

As to CALSTGLIHLAGNASASA [HC503], the “furin cleavage Z-score” value (7.5 min) is 1.35, the “furin cleavage Z-score” value (15 min) is 0.833 (inactive) and the “furin cleavage Z-score” value (30 min) is 1.12.

As to CAAAQGYKVLAGNASASA [HC783], the “furin cleavage Z-score” value reads like this: (7.5 min) 0.259 (inactive); (15 min) 0.477 (inactive); (30 min) -0.5 (inactive).

As to CADPDLSDGSAGNASASA [HC1359], the “furin cleavage Z-score” value (7.5 min) is -1.03 (inactive), the “furin cleavage Z-score” value (15 min) is -0.792 (inactive) and the “furin cleavage Z-score” value (30 min) was -0.78 (inactive).

Take CAVVCCSMSGAGNASASA [HC2096]: the “furin cleavage Z-score” value is -0.582 (inactive) (7.5 min), -1.33 (inactive) (15 min) and -0.463 (inactive) (30 min).

For CARHRRAAGGAGNASASA [FS-2144], the “furin cleavage Z-score” value was 5.47 (active) (7.5 min), 4.69 (active) (15 min) and 5.6 (active) (30 min).

For the sequence CARIRRNAKGAGNASASA [FS-1723], the “furin cleavage Z-score” value runs as follows: (7.5 min) 9.77 (active); (15 min) 9.21 (active); (30 min) 7.23 (active).

Consider CARLRRFQKGAGNASASA [FS-2714], for which the “furin cleavage Z-score” value (7.5 min) is -0.592 (inactive), the “furin cleavage Z-score” value (15 min) was -0.736 (inactive) and the “furin cleavage Z-score” value (30 min) is -0.569 (inactive).

Turning to CARILRSAWGAGNASASA [FS-2684], the “furin cleavage Z-score” value (7.5 min) is -1.8 (inactive), the “furin cleavage Z-score” value (15 min) is 0.635 (inactive) and the “furin cleavage Z-score” value (30 min) is 0.838 (inactive).

As to CARQRRAAKGAGNASASA [FS-3230], the “furin cleavage Z-score” value (7.5 min) is 5.82 (active), the “furin cleavage Z-score” value (15 min) is 8.24 (active) and the “furin cleavage Z-score” value (30 min) was 7.16 (active).

Take CARQRRAAGGAGNASASA [FS-2588]: the “furin cleavage Z-score” value runs as follows: (7.5 min) 4.04 (active); (15 min) 2.03; (30 min) 3.5 (active).

As to CARQRRPHGGAGNASASA [FS-2765], the “furin cleavage Z-score” value is -0.899 (inactive) (7.5 min), -0.697 (inactive) (15 min) and -0.913 (inactive) (30 min).

Consider CARHRRIHSGAGNASASA [FS-2945], for which the “furin cleavage Z-score” value by setting is: (7.5 min) -0.899 (inactive); (15 min) -0.653 (inactive); (30 min) -0.511 (inactive).

For the sequence CARQKKTTGGAGNASASA [FS-3034], the “furin cleavage Z-score” value (7.5 min) is -1.15 (inactive), the “furin cleavage Z-score” value (15 min) is -0.895 (inactive) and the “furin cleavage Z-score” value (30 min) is -0.562 (inactive).

With CARPLRDAGGAGNASASA [FS-2357], the “furin cleavage Z-score” value is, setting by setting: (7.5 min) 0.0621 (inactive); (15 min) -0.105 (inactive); (30 min) -0.644 (inactive).

As for CASWLGNIIMAGNASASA [HC1574], the “furin cleavage Z-score” value (7.5 min) was -0.174 (inactive), the “furin cleavage Z-score” value (15 min) is -0.173 (inactive) and the “furin cleavage Z-score” value (30 min) is 0.459 (inactive).

On to CAEVVTSTAVAGNASASA [HC2223], for which the “furin cleavage Z-score” value runs as follows: (7.5 min) -1.08 (inactive); (15 min) 1.73; (30 min) 0.704 (inactive).

On to CAGDDLVVICAGNASASA [HC1529], for which the “furin cleavage Z-score” value is -1.44 (inactive) (7.5 min), -0.0771 (inactive) (15 min) and -0.978 (inactive) (30 min).

These data come from the supplement of paper PMC3545927.
